Screens from PubChem.
AGP1-GFP MLPCN: modulators of AGP1-GFP expression in yeast TOR pathway, primary screen, cell-based, multiplex flow cytometry, S. cerevisiae, MLPCN library | 3 h; GFP as percent of DMSO wells | GFP response vs DMSO, % at 10 µM | actives 0.02% (n = 320,000) | AID 2066, 2009;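 active = GFP response relative to DMSO above a set limit, near screen average plus 3 SD, cut at about 150% in these data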;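 note: median GFP channel fluorescence of the gated AGP1 strain per well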
LAP4-GFP MLPCN: modulators of LAP4-GFP expression in yeast, primary screen, S. cerevisiae, multiplex flow cytometry, MLPCN library; GFP response vs DMSO, % at 10 µM; 3 h; median GFP as percent of DMSO wells; actives 0.34% (n = 320,000);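 active = GFP response vs DMSO above a set limit, about the screen mean plus 3 SD, cut at about 150% in these data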
CIT2 TOR yeast: modulators of CIT2-GFP expression in yeast, primary screen, S. cerevisiae, GFP fusion, multiplex flow cytometry, MLPCN library | S. cerevisiae CIT2-GFP strain, 3 h; 100 means same as DMSO wells | GFP response vs DMSO, % at 10 µM | actives 0.065% (n = 320,000);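 active = GFP response relative to DMSO above a set limit, near the screen mean plus 3 SD, cut at about 150% in these data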;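 note: ratio of well median GFP fluorescence to mean of DMSO wells on the plate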
MEP2-GFP yeast: modulators of MEP2-GFP levels in yeast, primary screen, S. cerevisiae, multiplex flow cytometry, MLPCN library | S. cerevisiae MEP2-GFP strain, 3 h; 100% = DMSO control level | GFP response vs DMSO, % at 10 µM | actives 0.51% (n = 330,000) | AID 2016, 2009;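 active = GFP response versus DMSO above a set limit, roughly screen mean plus 3 SD, cut at about 180% in these data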;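 note: median GFP fluorescence of the barcode-gated MEP2-GFP cells per well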
RPL19A-GFP yeast: RPL19A-GFP expression modulators in yeast, primary screen, cell-based, S. cerevisiae, multiplex flow cytometry, MLPCN | percent response vs DMSO, % at 10 µM | AID 2025, 2009 | actives 0.3% (n = 330,000) | S. cerevisiae RPL19A-GFP strain, 3 h; stronger effect = lower value;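 active = percent response vs DMSO below 50%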;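 note: median channel GFP fluorescence of the barcoded RPL19A-GFP strain; ratio of sample median GFP to plate DMSO average so 100% = DMSO; lower means less RPL19A-GFP as with rapamycin TOR inhibition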
LAP4-GFP pick2: LAP4-GFP expression modulators in yeast, confirmation, cell-based, second cherry pick, flow cytometry; shares compounds with LAP4-GFP MLPCN; S. cerevisiae LAP4-GFP strain, 3 h; GFP response vs DMSO, % at 10 µM; actives 20% (n = 590);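 active = GFP signal as percent of the solvent control above about 150%, meaning raised reporter expression, limit read from the data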;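 note: ratio of well median GFP fluorescence to plate DMSO mean so 100% = DMSO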
MEP2 cherry2: modulators of MEP2-GFP levels in yeast, confirmation, S. cerevisiae, flow cytometry GFP, second cherry picks. actives 10% (n = 590). GFP response vs DMSO, % at 10 µM. S. cerevisiae MEP2-GFP strain, 3 h. shares compounds with LAP4-GFP MLPCN;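 active = GFP signal above 150% of the solvent control wells, that is a rise of more than half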;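 note: median channel GFP fluorescence of all gated yeast cells per well; ratio of median GFP to plate DMSO average so 100% = DMSO level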
RPL19A-GFP pick2: RPL19A-GFP modulators in TOR pathway yeast, confirmation, cell-based, S. cerevisiae, flow cytometry, second cherry pick; S. cerevisiae RPL19A-GFP strain, 3 h; stronger effect = lower value; 100% means same as DMSO wells; shares compounds with LAP4-GFP MLPCN; GFP response vs DMSO, % at 10 µM; actives 3% (n = 590); AID 2623, 2010;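 active = under 65% GFP response relative to DMSO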;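 note: median GFP channel fluorescence per well over the all cells gate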
CIT2 GFP CP2: modulators of CIT2-GFP expression in yeast, confirmation, flow cytometry, second cherry pick, single plex; shares compounds with LAP4-GFP MLPCN; S. cerevisiae CIT2-GFP strain, 3 h; DMSO control wells read 100%; GFP response vs DMSO, % at 10 µM; actives 8% (n = 590);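 active = GFP response vs DMSO above about 150%, limit read from the data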;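 note: median green fluorescence per well over all gated yeast cells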
AGP1 GFP CP2: AGP1-GFP expression modulators, hit retest, confirmation, cell-based, flow cytometry, S. cerevisiae, cherry pick set 2; percent response vs DMSO, % at 10 µM; AID 2643, 2010; S. cerevisiae AGP1-GFP strain, 3 h; 590 tested, under 10 active; shares compounds with LAP4-GFP MLPCN;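 active = over 150 percent of DMSO response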;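 note: median GFP channel fluorescence over all cells without mother daughter split; sample median GFP divided by mean DMSO control so 100% equals DMSO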
s288c autofluor: compound autofluorescence in yeast s288c, dose response, artefact control for yeast TOR pathway GFP screen, s288c strain; S. cerevisiae s288c, 520 nm autofluorescence, flow cytometry, 3 h; stronger effect = higher value; zero means same as solvent-only cells; 610 tested, under 10 active; AID 2757, 2010; shares compounds with LAP4-GFP MLPCN; fluorescence change (kMESF span) at 33 µM;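 active = fluorescence span over the dose series, or activity score, above about 33, limit read from the data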
An asterisk follows results filed as active; x = no result given; + = active, no number. The list is not random: actives were taken first. Their share in the collection is about 0.93%.

SMILES	AGP1-GFP MLPCN	LAP4-GFP MLPCN	CIT2 TOR yeast	MEP2-GFP yeast	RPL19A-GFP yeast	LAP4-GFP pick2	MEP2 cherry2	RPL19A-GFP pick2	CIT2 GFP CP2	AGP1 GFP CP2	s288c autofluor
Cc1ccc(C(=O)N/N=C/c2cccc(OC(=O)/C=C/c3ccco3)c2)cn1	100	101	104	105	97	x	x	x	x	x	x
Cc1ccc(C(=O)NNC(=O)CSc2n[nH]c(-c3cccnc3)n2)cc1	104	108	96	100	101	x	x	x	x	x	x
CCCCN(C(C)=O)c1ccc(S(=O)(=O)NC2=NCCCCC2)cc1NC(C)=O	96	94	94	94	94	x	x	x	x	x	x
Oc1ccc(N=Nc2ccc3c(c2)OCCO3)c2cccnc12	113	128	117	116	95	x	x	x	x	x	x
Fc1cccc(Nc2ncnc3c2cnn3-c2ccccc2)c1	93	157*	69	99	91	133	103	87	86	88	0
CCc1nc(Nc2ccc(N3CCN(C(C)=O)CC3)cc2)c2oc3ccccc3c2n1	107	102	101	103	93	x	x	x	x	x	x
O=C(OCC(=O)N1CCN(C(=O)c2ccco2)CC1)c1cc(-c2ccc(Cl)c(Cl)c2Cl)nc2ccccc12	114	122	99	118	80	x	x	x	x	x	-0.3
Cc1ccc(NN2C(=O)C=C(c3ccc(Cl)cc3)C2=O)cc1	74	203*	78	98	54	x	x	x	x	x	1.9
COc1cccc(C(=O)NCCS(=O)(=O)NCc2ccco2)c1	102	151*	84	88	85	101	105	100	103	100	x
COCc1nc(-c2cc(OC)c(OC)c(OC)c2)no1	23	109	99	793*	25*	104	105	101	98	100	x
c1ccc(-c2csc(Nc3cccnc3)n2)nc1	94	114	95	104	94	99	105	102	102	99	0
CC(C)Cn1c(N)c(C(=O)COC(=O)c2c(O)c(Cl)cc(Cl)c2Cl)c(=O)n(C)c1=O	320*	+	+	+	300	96	100	98	90	100	x
Cc1cccn2c(=O)c3cc(C#N)c(=N)n(CCCN4CCOCC4)c3nc12	74	78	78	115	63	99	103	99	97	98	x
O=C(Sc1cccc2cccnc12)c1ccccc1Br	82	166*	89	105	94	x	x	x	x	x	0.21
O=[N+]([O-])c1cc(CN2CCN(c3ccccc3)CC2)c(O)c2ncccc12	75	153*	x	99	77	x	x	x	x	x	1.1
COc1cccc(CNC(=O)c2ccc3c(c2)N(C)CCS3)c1OC	154*	258*	161*	759*	64	99	100	99	99	97	x
